Test results reported in ChEMBL document CHEMBL4513216, “Probing the Open Global Health Chemical Diversity Library for Multistage-Active Starting Points for Next-Generation Antimalarials” (ACS Infect Dis, 2020).
About 2,700 (4%) of roughly 68,000 compounds showed an effect of 50% or more. Only a selection was taken, and strong results are over-represented in it overall.

These molecules were tested on Plasmodium berghei (assay: Screen against P. berghei liver stage (PbLuc), transformed with Luciferase, at 2uM). Conditions: tested at 2 uM.
Format: functional, HepG2
Clc1ccc(-c2ccc(C3CNCCO3)nc2)cc1 (configuration not stated) showed an INHIBITION of 39.65%. Work on CC(C)CN1CCC(NCCNc2cccnc2)CC1 yielded an INHIBITION of 2.06%. Molecule Cc1cnc(NCc2cnn(C)c2)nc1-c1cnn(C)c1 has an INHIBITION of 10.13%. Molecule COc1cccc(Cn2cc(C3=CCN(CC(=O)N(C)C)CC3)cn2)c1 has an INHIBITION of 57.41%. Molecule CCCn1nnnc1CN(C)C(C)c1ccc(C)cc1 (configuration not stated) has an INHIBITION of 67.28%. Cc1cc(C(F)(F)F)cc(N2C[C@@H](CN3CCOCC3)[C@@H](CO)C2)n1 was tested, and the INHIBITION was -18.71%. O=C(c1cc(F)cc(F)c1)N1C[C@H]2CNC[C@H]2C1 gave an INHIBITION of 51.81%. Cc1noc(C)c1-c1cccc(C2CCCNC2)n1 (configuration not stated) gave an INHIBITION of 29.48%. With Cn1ccnc1C1c2nc[nH]c2CCN1Cc1cccnc1 (configuration not stated) the INHIBITION was -7.68%. COc1ccc2c(c1)CC(C1CCOCC1)N(C(=O)c1ccn(C)n1)C2 (configuration not stated) was tested, and the INHIBITION was 15.61%. Cc1nc(CN(C)C2CCN(CC3CCC3)C2)no1 (configuration not stated) gave an INHIBITION of 15.28%. With CN1C[C@@H](N)C[C@H]1c1nc(-c2ccc3c(c2)OCO3)no1 the INHIBITION was 28.2%. In the case of Cn1c(CO)cnc1SC1CCCN(c2ccccc2F)C1=O (configuration not stated), the INHIBITION is reported as 15.82%. Molecule N#Cc1nc(COc2ccc3c(c2)OCO3)oc1N1CCCCCC1 has an INHIBITION of 18.85%. In the case of CCC(O)CNc1nccc(-c2ccc(C)nc2C)n1 (configuration not stated), the INHIBITION is reported as -23.27%. Molecule COCCn1/c(=N\C(=O)CN(C)S(C)(=O)=O)sc2cc(OC)ccc21 has an INHIBITION of 11.87%. With Cc1nccn1-c1ccc(NC(=O)C2CCCN2CC2CC2)cc1 (configuration not stated) the INHIBITION was 69.67%. Fc1cnc(N2C[C@H]3CCC[C@@]3(COc3ccccn3)C2)nc1 was tested, and the INHIBITION was -27.16%. Molecule CNc1cncc(C2CCN(C(=O)c3coc(C)n3)CC2)n1 has an INHIBITION of -16.56%. For CC(C)NC(=O)c1ccc2c(c1)C(c1nc[nH]n1)CN2S(C)(=O)=O (configuration not stated), the INHIBITION was -18.52%. For Cc1nc2ccccc2nc1CN1CCCCC1Cn1cncn1 (configuration not stated), the INHIBITION was 12.74%. CC(NCC1CCN(CCO)CC1)c1ccc(F)c(Cl)c1 (configuration not stated) gave an INHIBITION of -111.19%. For COc1cc(C(=O)N2CC(Oc3ccccc3Cl)C2)ccn1, the INHIBITION was 14.88%. Work on O=C(O)c1nnn(Cc2cccc(C(F)(F)F)c2)c1-c1ccncc1 yielded an INHIBITION of 43.75%. With Cc1noc(C)c1C(=O)N1CCC(c2[nH]ncc2S(C)(=O)=O)C1 (configuration not stated) the INHIBITION was 13.58%. For c1ccn2cc(CN3CCCC(c4ccn[nH]4)C3)nc2c1 (configuration not stated), the INHIBITION was 13.4%. Molecule Cc1nc(C2CCCN(C(=O)Cn3ccccc3=O)C2)sc1C (configuration not stated) has an INHIBITION of 14.77%. With CC(=O)N1CCC2(CC1)CN(C(=O)c1ccc3c(c1)OCO3)C2 the INHIBITION was 37.54%. Molecule CN1CCN(C2COC3(CCN(Cc4ccsc4)CC3)C2)CC1 (configuration not stated) has an INHIBITION of -0.38%. CNc1nc2c(c(C(=O)N3CCCC3)n1)CN(Cc1cc(C)no1)CC2 gave an INHIBITION of 10.63%. Cc1ccnc(OC[C@]23COC[C@H]2CN(C(=O)Cc2ccsc2)C3)n1 gave an INHIBITION of 11.1%. For NS(=O)(=O)c1ccc(NCc2ccco2)c2ncccc12, the INHIBITION was 7.3%. Molecule Cn1c(N)nnc1SCc1cc(Br)ccc1Cl has an INHIBITION of 55.36%. Work on COc1ccc(C(=O)N2CCCC(n3nc(C)nc3C)C2)c(OC)c1 (configuration not stated) yielded an INHIBITION of -42.39%. With CCc1nnc(SC2CCCN(c3cccc(F)c3)C2=O)n1C (configuration not stated) the INHIBITION was 77.68%. CN(C)C(=O)CN1CCCCC1c1nc(N)ncc1-c1cccc(F)c1 (configuration not stated) was tested, and the INHIBITION was 65.76%. Work on CCN(C(=O)c1cc2c([nH]c1=O)CCCC2=O)C1CCCCC1 yielded an INHIBITION of -58.06%. In the case of Cc1nc(NC(=O)c2c(-n3cnnn3)sc(C)c2C)sc1C, the INHIBITION is reported as 60.67%. Cn1ccnc1CC1CCCN(Cc2noc(C3CC3)n2)C1 (configuration not stated) showed an INHIBITION of 11.24%. With CC(C)c1ncc2c(n1)CN(CC(=O)Nc1ccncc1)CC2 the INHIBITION was -36.7%. O=C(CC1CC1)N1CCC2(CC1)CN(c1ncccn1)CCO2 gave an INHIBITION of -26.24%. In the case of Cc1ccc(O)c(CNCC(C)c2nc3ccccc3o2)n1 (configuration not stated), the INHIBITION is reported as 35.36%. For CC(Cn1cccn1)NCc1nc(-c2cccs2)no1 (configuration not stated), the INHIBITION was 51.21%. For CC(C)CNC(=O)c1c(-n2cnnn2)sc2c1CCCC2, the INHIBITION was 15.93%. CCC(C)[C@H](NC(=O)c1ccc(F)cc1-n1cnnn1)C(=O)OC (some centres not stated) was tested, and the INHIBITION was 24.67%. Molecule CCc1nc(CN2CCCN(C(=O)C3CCOCC3)CC2)cs1 has an INHIBITION of -17.37%. Work on CNc1nc(CNC(=O)Nc2cccc(C)c2Cl)cs1 yielded an INHIBITION of 15.4%. In the case of CC(=O)N1CCC2(CC1)NC(=O)[C@H]1CN(Cc3cccnc3)C[C@H]12, the INHIBITION is reported as 56.76%. Molecule CC1CCN(C(=O)C(C)n2cc(Br)cn2)CC1 (configuration not stated) has an INHIBITION of 20.8%. Work on CC(OCC1CC1)C(=O)N1CCCN(Cc2cnn(C)c2)CC1 (configuration not stated) yielded an INHIBITION of 47.12%. With COC(=O)NCCC(=O)NC(C)Cc1ccccc1Br (configuration not stated) the INHIBITION was 63.46%. COCCN1CCN(C(C)C(=O)Nc2ccnn2C(C)C)CC1 (configuration not stated) showed an INHIBITION of 23.86%. In the case of Cc1cc(C)nc(N2CCN(Cc3nccn3C)CC2)n1, the INHIBITION is reported as 5.78%. Molecule CCN1CCn2c(-c3cccc(F)c3)cnc2C12CCN(C(C)=O)CC2 has an INHIBITION of -13.68%. With OC1(CNc2ccccc2)CCNCC1 the INHIBITION was 51.61%. With Cc1ccc(CN[C@@H]2CO[C@H](CNS(=O)(=O)c3ccccc3)[C@H]2O)cc1 the INHIBITION was -6.18%. Molecule CCc1nc2ccccc2c(=O)n1CC1(O)CCN(CC(=O)OC)CC1 has an INHIBITION of 28.64%. For CCN(Cc1noc(C2CC2)n1)C(=O)c1onc2ccccc12, the INHIBITION was 51.31%. Nc1cc(C(=O)N2CCC(Oc3cccc(C(F)(F)F)c3)CC2)ccn1 was tested, and the INHIBITION was 72.05%. In the case of CCN(C)S(=O)(=O)N(CC)Cc1cccc(-c2ccncc2)c1, the INHIBITION is reported as 21.24%. For Cc1cc(CN2CC[C@H]3C[C@H](c4nc(C5CC5)cs4)O[C@@H]3C2)no1, the INHIBITION was 35.84%. CC(C)(C)c1nnc(CN2CCCC(c3cc(C(N)=O)[nH]n3)C2)o1 (configuration not stated) showed an INHIBITION of -47.97%. For N#CC1(C(=O)N2CCCN(Cc3cscn3)CC2)CCCCC1, the INHIBITION was 7.71%. CCCc1nc(C)c(C(=O)NS(=O)(=O)c2ccc(C#N)cc2)s1 was tested, and the INHIBITION was 55.63%. Work on CC(=O)N1[C@H](CN(C)C)C[C@@H]2CN(C(=O)Cc3cccs3)CC[C@@H]21 yielded an INHIBITION of 6.24%. For CN(C)Cc1nn(C)c2c1CN(S(=O)(=O)c1ccccc1F)C2, the INHIBITION was 32.05%. CN(Cc1nnc(C2CC2)n1C)C1CCN(CCc2ccncc2)C1 (configuration not stated) gave an INHIBITION of -0.45%. CCCN1CCN(C(=O)Cc2cccnc2)[C@H]2CS(=O)(=O)C[C@H]21 showed an INHIBITION of 23.19%. CN(CC(O)C1CC1)C(=O)Nc1ccc(F)c(-n2cccc2)c1 (configuration not stated) was tested, and the INHIBITION was 42.76%. Cn1ncc2c1C(COCC1CC1)CN(S(=O)(=O)C1CC1)C2 (configuration not stated) was tested, and the INHIBITION was 3.63%. CC(C)(C)n1ncc2c(=O)[nH]c(N3CCN(CC(F)F)CC3)nc21 gave an INHIBITION of 66.74%. For Cc1cnn(C2CCCN(C(=O)c3ccc(-n4cnnn4)cc3)C2)c1 (configuration not stated), the INHIBITION was 15.4%. In the case of COc1cc(CN2CCC3(CC2)[C@H](O)C[C@@H]3OCCO)ccc1F, the INHIBITION is reported as -6.64%. In the case of COc1ccc(F)cc1C(=O)C1CCCN(Cc2ccc(C)s2)C1 (configuration not stated), the INHIBITION is reported as 49.02%. For O=C(NC1CC1)[C@@H]1CCO[C@@H]2CCN(Cc3ccco3)C[C@H]21, the INHIBITION was 46.73%. With CCc1nnc(Nc2cc(C)nc(C3CCN(c4ncccn4)C3)n2)s1 (configuration not stated) the INHIBITION was -10.89%. For O=C(NCCNc1ncccn1)C1CC(=O)N(Cc2ccccn2)C1 (configuration not stated), the INHIBITION was 35.65%. With CCOC(C)C(=O)N(C)C1CCN(c2ccc(OC)cc2)CC1 (configuration not stated) the INHIBITION was 73.09%. With O=C1CC(c2ccncc2)C2(CCN(Cc3cccnc3)CC2)N1 (configuration not stated) the INHIBITION was -4.26%. Molecule CC(C)(C)c1cn(C2CCN(C(=O)c3cncnc3)CC2)nn1 has an INHIBITION of 40.83%. COc1ccccc1C(NC(=O)CN(C)C(C)C)c1noc(C)n1 (configuration not stated) showed an INHIBITION of 1.8%. Cc1ncc(C(=O)NCCNc2ccncc2)s1 was tested, and the INHIBITION was -60.22%. In the case of CN(C)S(=O)(=O)N1C[C@@H]2C[C@H](C(=O)NCc3ccccc3)[C@H](C1)O2, the INHIBITION is reported as -32.96%. Work on c1ccc(Sc2ccc3c(c2)OCO3)c(CNC2=NCCN2)c1 yielded an INHIBITION of 33.59%. Molecule CCN(CC)C(=O)c1nc2c(s1)CCN(Cc1cccc(OC)c1)CC2 has an INHIBITION of 1.08%. COC(=O)c1ccc(CNCc2cn(C)nc2C)cc1 showed an INHIBITION of 14.26%. Molecule CCC(C)S(=O)(=O)N1CCc2nc(C3CCNCC3)ncc2C1 (configuration not stated) has an INHIBITION of -0.83%. For COc1ccc(-n2ncc(C(C)NC3CCSCC3)c2C)cc1 (configuration not stated), the INHIBITION was -62.99%. Molecule Cn1ccnc1CN1CCCC(CCCc2ccccn2)(C(N)=O)C1 (configuration not stated) has an INHIBITION of -11.32%. In the case of O=C(NCCNc1ncccn1)c1ccc(Br)cc1, the INHIBITION is reported as -68.24%. Cc1cc(C(F)(F)F)nn1CCNC(=O)C(C)n1ccnc1C(C)C (configuration not stated) was tested, and the INHIBITION was -4.93%. With C=C(C)CN(CC)Cc1nc(CC)no1 the INHIBITION was 29.39%. OCCOCc1n[nH]c2c1CN(Cc1cccs1)C2 was tested, and the INHIBITION was 52.74%. Work on COc1cc(N2CCC(c3nccn3Cc3ccccn3)CC2)ncn1 yielded an INHIBITION of 53.19%. CN1CC2(CCN(C(=O)c3ccc(=O)n(C)c3)CC2)CC1=O was tested, and the INHIBITION was 53.13%. With CC(=O)Nc1cc(C2CC2)nn1-c1nc(C)c(C)c(=O)[nH]1 the INHIBITION was -8.91%. Molecule CCC(C)Oc1ccc(CNCCc2c[nH]cn2)cc1Cl (configuration not stated) has an INHIBITION of 12.15%. In the case of O=C(CCNC(=O)C1CCCC1)NCc1ccccc1Cn1cncn1, the INHIBITION is reported as -14.17%. In the case of COc1ccc(C(=O)C2CCCN(c3cc(OC)ncn3)C2)c(C)c1 (configuration not stated), the INHIBITION is reported as 60%. For CC(C)c1nnc(CN(C)Cc2ccccc2-c2ccccc2)o1, the INHIBITION was 20.63%. COCCN(Cc1nccs1)C(=O)c1c(C)cc(C)[nH]c1=O gave an INHIBITION of -1.63%. CC(C)Cc1cc(C(=O)NC(C)C)[nH]n1 was tested, and the INHIBITION was 31.66%.
